High-throughput results as filed in PubChem BioAssay.
PLK1 PBD inh: qHTS for Inhibitors of PLK1-PDB (polo-like kinase 1 - polo-box domain): Primary Screen; Serine/threonine-protein kinase PLK1 (Homo sapiens), P53350; Plk1 PBD binding of FITC phosphopeptide, fluorescence polarization; Potency, µM, for inactives: max response, negative = inhibition, usual class: inhibitors; actives 2.8% (n = 360,000); AID 720504, 2013; note: potency is the fitted concentration of half-maximal effect; series mostly up to about 57 µM; % is set by controls: 0 for no effect and ±100 for the full control effect; nearly all actives have a fitted effect of over 65% in size
PI5P4Ka inh: qHTS for Inhibitors of phosphatidylinositol 5-phosphate 4-kinase (PI5P4K) | Phosphatidylinositol 5-phosphate 4-kinase type-2 alpha (Homo sapiens), P48426 | actives 1.2% (n = 330,000) | PI5P4Kalpha enzyme, ADP-Glo luminescence, 60 min; hits give low values | max response, %; active = max response of -50% or lower; inconclusive = between -30% and -50%; inactive = -30% or higher; note: value at the top dose of about 77 µM; % is set by controls: 0 for no effect and ±100 for the full control effect
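PI5P4Kalpha ADP-Glo assay; 5 microM ATP final; 60 min RT reaction; HEPES pH 7.4/EGTA/CHAPS, 5% DMSO; controls lacking substrate or enzyme; luminescent end-point.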
FEN1 inh-1: qHTS Assay for the Inhibitors of Human Flap endonuclease 1 (FEN1). Recombinant FEN1 flap cleavage, fluorescence, 15 min. Potency, µM (series often up to 114 µM), for the others: at the top dose activity change, negative = inhibition, most hits filed as inhibitors. actives 0.35% (n = 390,000); note: potency is the fitted concentration of half-maximal effect; % is set by controls: 0 for no effect and ±100 for the full control effect; nearly all actives have a fitted effect of over 65% in size
Target sequence (P39748 whole entry, looked up): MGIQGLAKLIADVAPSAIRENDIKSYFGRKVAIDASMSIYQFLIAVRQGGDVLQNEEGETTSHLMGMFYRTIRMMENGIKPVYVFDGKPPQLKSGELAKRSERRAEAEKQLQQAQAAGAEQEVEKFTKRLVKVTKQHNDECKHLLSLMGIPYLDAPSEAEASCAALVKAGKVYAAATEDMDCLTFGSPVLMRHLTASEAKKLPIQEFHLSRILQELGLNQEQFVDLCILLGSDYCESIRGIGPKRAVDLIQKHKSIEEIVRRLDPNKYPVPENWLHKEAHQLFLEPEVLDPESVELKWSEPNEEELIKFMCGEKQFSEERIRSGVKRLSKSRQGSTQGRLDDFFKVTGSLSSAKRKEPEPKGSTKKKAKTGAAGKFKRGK
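Steps: FEN1 (10 nM) dispensed; compound added by pin tool; 15 min at room temperature; substrate added to 50 nM final; reads at 0 min and 15 min; data normalized and fitted (four-parameter Hill).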
VDR inh: Inhibitors of the vitamin D receptor (VDR): qHTS; Potency, µM, for the others: max response, negative = inhibition, usual class: inhibitors; VDR-SRC2-3 peptide fluorescence polarization, 2 h; actives 0.93% (n = 400,000); Vitamin D3 receptor (Homo sapiens), P11473; note: potency is the fitted concentration of half-maximal effect; % is set by controls: 0 for no effect and ±100 for the full control effect
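Fluorescence polarization assay measuring small-molecule disruption of VDR binding to the coregulator peptide SRC2-3. Compounds were pin-transferred (23 nl) into the reagent mix and incubated 2 h at room temperature before reading.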
TCR activator: Activators of T cell receptors: qHTS campaign. 330,000 tested, under 10 active. Potency, µM (top dose mostly 9.22 µM), for inactives: at the highest dose activation of IL-2 secretion, most hits filed as activators. AID 504894, 2011. primary human leukocytes, anti-CD3, IL-2 HTRF, 48 h; note: % of control where 0% means no effect
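IL-2 release read by HTRF sandwich (Eu cryptate donor, d2 acceptor, 665 nm emission) after 48 hr exposure of primary human leukocytes to compound together with anti-CD3 beads in the absence of co-stimulatory signals.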
WRN helicase inh-1: qHTS for Inhibitors of WRN Helicase. Bifunctional 3'-5' exonuclease/ATP-dependent helicase WRN (Homo sapiens), Q14191. Potency, µM (doses to about 114 µM), inactives show top-dose activity change, negative = inhibition, usual class: inhibitors. actives 0.46% (n = 360,000). AID 651768, 2012. WRN helicase unwinding, fluorescent forked duplex, kinetic; note: potency is the fitted concentration of half-maximal effect; % is set by controls: 0 for no effect and ±100 for the full control effect; nearly all actives have a fitted effect of over 55% in size
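Screening of the MLSMR collection measured strand separation of a quenched forked DNA duplex (100 nM) by 20 nM WRN with 2 mM ATP, all final. Compounds were preincubated with enzyme 15 min at room temperature.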
FEN1 inh-2: qHTS Assay for the Inhibitors of FEN1: Confirmatory Assay for Cherry-picked Compounds. shares compounds with FEN1 inh-1. FEN1 flap cleavage, TAMRA/BHQ2 fluorogenic DNA substrate. Potency, µM, actives largely listed as inhibitors. actives 79% (n = 880). AID 720498, 2013; note: potency is the fitted concentration of half-maximal effect; nearly all actives have a fitted effect of over 60% in size
WRN helicase inh-2: qHTS for Inhibitors of WRN Helicase: Confirmatory Assay for Cherry-picked Compounds. Potency, µM (top dose mostly 57.1 µM), for the others: at the highest dose activity, negative = inhibition, usual class: inhibitors. actives 63% (n = 610). AID 720497, 2013. WRN helicase DNA unwinding, fluorescence kinetic. shares compounds with WRN helicase inh-1; note: potency is the fitted concentration of half-maximal effect; nearly all actives have a fitted effect of over 65% in size
TO DNA binding: qHTS for Inhibitors of WRN Helicase: Thiazole Orange DNA Binding Counterscreen | thiazole orange DNA binding displacement, fluorescence | actives 10% (n = 610) | Potency, µM (titrated, usually from 57.1 µM), inactives show top-dose activity change, negative = inhibition, actives largely listed as inhibitors | shares compounds with WRN helicase inh-1;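 note: drop in dye fluorescence marks compound binding to DNA; potency is the fitted concentration of half-maximal effect; % is set by controls: 0 for no effect and ±100 for the full control effect; nearly all actives have a fitted effect of over 60% in size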
BLM counter: qHTS for Inhibitors of WRN Helicase: BLM Helicase Counterscreen for WRN Inhibitors; shares compounds with WRN helicase inh-1; Recombinant BLM helicase DNA unwinding, red fluorescence; Potency, µM (top dose mostly 57.1 µM), for inactives: at the top dose activity change, negative = inhibition, usual class: inhibitors; actives 60% (n = 610); AID 720503, 2013; note: potency is the fitted concentration of half-maximal effect; nearly all actives have a fitted effect of over 60% in size
Active calls of the source: *; i = inactive; ? = inconclusive; / = no result given; [ ] = remark or other dose. Only some compounds are listed: those with a hit (about 3.7% of all), similar ones and a draw of the others. Unless noted, calls come from the whole dose curve; as a rule, active = well fitted curve in the direction sought with a large enough effect; inconclusive = small, poorly fitted or top-dose-only effect, or another doubt; inactive = no such curve, though single readings can be large; an effect the other way counts as inactive or inconclusive.

SMILES	PLK1 PBD inh	PI5P4Ka inh	FEN1 inh-1	VDR inh	TCR activator	WRN helicase inh-1	FEN1 inh-2	WRN helicase inh-2	TO DNA binding	BLM counter
COc1ccc2c(c1)C/C(=C\c1ccc(N(C)C)cc1)C2=O	/	/	-13%	/	/	/	/	/	/	/
O=C(O)CN1C(=O)/C(=C/c2ccc(N3CCCCC3)o2)SC1=S	-6%	?	45µM*	?	-9%	4.7µM*	48*	24µM*	43%	24µM*
COc1cc(C(=O)Nc2cccc(OCc3cc(=O)n4cc(C)sc4n3)c2)cc(OC)c1OC	/	/	20%	-25%	/	/	/	/	/	/
COc1ccc(O)c(C(=O)c2cc(SCC(=O)O)c3nc4sc5c(c4c(=O)n3c2)CCCC5)c1	27µM*	?	?	-6%	-9%	25µM*	38*	22µM*	?	5.4µM*
O=C(CSc1nc2ccsc2c(=O)n1CC1CCC(C(=O)O)CC1)c1ccc(Cl)cc1 (stereo unspecified)	-15%	11	?	-4%	2%	?	/	24µM*	10%	15µM*
N#C/C(=C\c1ccc(-c2ccc(Br)cc2)o1)C(=O)Nc1ccccc1O	/	/	-31%	-21%	/	/	/	/	/	/
CCNc1ccc2noc3c2c1C(=O)c1ccccc1-3	1.1µM*	/	50µM*	9%	4%[46.1 µM]	4.2µM*	85*	3µM*	i	7.6µM*
S=C(c1ccc(-c2ccc(Cl)cc2Cl)o1)N1CCCCC1	-21%	2	0%	-8%	-2%	7%[57.1 µM]	/	/	/	/
O=C(c1ccc2c3c(cccc13)C(=O)N(O)C2=O)N1CCCCC1	-4%	5	11µM*	9%	1%	-6%[11.6 µM]	3*	/	/	/
O=C(O)CCCNc1cc(N2CCN(C(=O)c3ccco3)CC2)c2noc3c2c1C(=O)c1ccccc1-3	12%	?	?	9%	7%	45µM*	27*	14µM*	295%	19µM*
COC(=O)c1ccc(C(=O)NN)cc1	4%	4	0%	-4%	5%	-16%	/	/	/	/
CCCC(=O)Nc1ccccc1C(=O)OCc1cc(=O)n2nc(C(C)C)sc2n1	/	/	18%	18%	/	/	/	/	/	/
Cc1ccc(OCC(=O)N(c2ccc(C)cc2)S(=O)(=O)c2ccc(Cl)cc2)cc1	/	/	4%	-11%	/	/	/	/	/	/
O=C1CCCC2=C1C(c1ccco1)Nc1ccc3ccccc3c12 (stereo unspecified)	24µM*	-64*	50µM*	7%	0%	18µM*	76*	15µM*	-28%	3µM*
CCOC(=O)C1CCC(CN(Cc2c(Cl)cccc2Cl)S(=O)(=O)c2ccc(F)cc2)CC1 (stereo unspecified)	/	/	-12%	-9%	/	/	/	/	/	/
CCCc1nn2c(=O)cc(COC(=O)c3cccc(NC(=O)c4cccs4)c3)nc2s1	/	/	-3%	13%	/	/	/	/	/	/
COc1ccc2nc(SCC(=O)Nc3c(C)cccc3C)[nH]c2c1	-8%	0	2%	-14%	3%	4%	/	/	/	/
O=C1C2C(c3ccccc3)CC=CC2C(c2cccc(Br)c2)N1Cc1ccccc1 (stereo unspecified)	/	/	-23%	-11%	/	/	/	/	/	/
COc1cc(/C=C(\C#N)c2nc3ccc(C)cc3[nH]2)cc([N+](=O)[O-])c1O	?	-88*	50µM*	?	8%	?	?	22µM*	11µM*	12µM*
CCN(CC)CCCNc1ccc2ncn3c4ccc(O)cc4c(=O)c1c23	11µM*	-24	10µM*	?	1%	25µM*	8.5*	22µM*	i	-62%
CN(C)c1ccc(/C=C/c2ccnc3ccc(N)cc23)cc1	/	/	-32%	/	/	/	/	/	/	/
CN(C)CCNc1ccc2nnn3c4ccc(O)cc4c(=O)c1c23	-5%	-3	13µM*	-11%	-3%	23%[11.6 µM]	8.5*	/	/	/
O=c1nc2c(O)cccn2c2c1c(=O)[nH]c1ccccc12	24µM*	-58*	56µM*	2%	5%[46.1 µM]	?	34*	/	/	/
CCOc1ccc(NC(=O)/C=C\C(=O)N(c2ccc(C(C)C)cc2)C(C(=O)NCc2ccco2)c2ccc(F)cc2)cc1 (stereo unspecified)	/	/	-1%	9%	/	/	/	/	/	/
c1cnc(N2CCN(c3ncc4c(n3)CCNC4)CC2)nc1	/	/	8%	3%	/	/	15*	22µM*	?	?
CSC1SCC2C(=O)N(C)C(C(C)C)C(=O)OCC(NC(=O)c3cnc4ccccc4n3)C(=O)NC(C)C(=O)N(C)C1C(=O)N(C)C(C(C)C)C(=O)OCC(NC(=O)c1cnc3ccccc3n1)C(=O)NC(C)C(=O)N2C (stereo unspecified)	-9%	?	0.56µM*	-10%	9%	0.53µM*	0.6*	0.34µM*	?	0.54µM*
COc1ccc([N+](=O)[O-])cc1NC(=S)Nc1ccccc1	-30%	6	-14%	-1%	12%	2%	/	/	/	/
CN(C)c1ccc(/C=C/c2ccnc3c(Cl)cccc23)cc1	/	/	-21%	/	/	/	/	/	/	/
COc1cc(/C=N/NC(=O)c2ccc3c(c2)OCCO3)c(Br)c(Br)c1O	?	-29	?	-6%	1%	?	/	?	-24%	?
